Results: PubChem BioAssay (Tox21)
“And” between values parts separate entries of the source, which are not always exact repeats. Identical values can stand only once. Results filed as inconclusive are left out. Where a call stands in place of a potency, no number is given. More than one record can exist for a structure, and the calls need not agree. The source made the active and inactive calls. Unless noted, calls come from the whole dose curve; as a rule, active = well fitted curve in the direction sought with a large enough effect in the repeat runs; inconclusive = weak or mixed curves; inactive = no such curve, though single readings can be large; an effect the other way counts as inactive or inconclusive.

Assays:
[1] = qHTS assay to identify small molecule antagonists of the thyroid receptor (TR) signaling pathway - cell viability counter screen (AID 743064); note: nearly all actives have a fitted effect of over 50% in size
In short: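 In rat pituitary GH3.TRE-Luc reporter cells co-exposed to compound and 1 nM T3 for 23.5 h, cytotoxicity was assessed with CellTiter-Fluor in the same wells, read by fluorescence.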

[2] = qHTS assay to identify small molecule antagonists of the thyroid receptor (TR) signaling pathway (AID 743065); note: series mostly up to about 70 µM; nearly all actives have a fitted effect of over 55% in size
In short: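 Antagonism measured as loss of luciferase signal in GH3 cells stably carrying a TRE-luciferase reporter, co-treated with compound and T3 (1 nM final) for 23.5 h at 37 C. Viability was read in the same well by CellTiter-Fluor.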

[3] = tested on: thyroid hormone receptor (rat, GH3 cells); test: qHTS assay to identify small molecule agonists of the thyroid receptor (TR) signaling pathway (AID 743066; calls by dose curve)
[4] = molecular target: Estrogen receptor (Homo sapiens) (UniProt P03372); test: qHTS assay to identify small molecule antagonists of the estrogen receptor alpha (ER-alpha) signaling pathway (AID 743069; active = well fitted curve in the direction sought with a large enough effect in the signal ratio in the repeat runs, not every such curve was filed as active; the % refers to the signal ratio)
Estrogen receptor (Homo sapiens), sequence (P03372 whole entry, looked up): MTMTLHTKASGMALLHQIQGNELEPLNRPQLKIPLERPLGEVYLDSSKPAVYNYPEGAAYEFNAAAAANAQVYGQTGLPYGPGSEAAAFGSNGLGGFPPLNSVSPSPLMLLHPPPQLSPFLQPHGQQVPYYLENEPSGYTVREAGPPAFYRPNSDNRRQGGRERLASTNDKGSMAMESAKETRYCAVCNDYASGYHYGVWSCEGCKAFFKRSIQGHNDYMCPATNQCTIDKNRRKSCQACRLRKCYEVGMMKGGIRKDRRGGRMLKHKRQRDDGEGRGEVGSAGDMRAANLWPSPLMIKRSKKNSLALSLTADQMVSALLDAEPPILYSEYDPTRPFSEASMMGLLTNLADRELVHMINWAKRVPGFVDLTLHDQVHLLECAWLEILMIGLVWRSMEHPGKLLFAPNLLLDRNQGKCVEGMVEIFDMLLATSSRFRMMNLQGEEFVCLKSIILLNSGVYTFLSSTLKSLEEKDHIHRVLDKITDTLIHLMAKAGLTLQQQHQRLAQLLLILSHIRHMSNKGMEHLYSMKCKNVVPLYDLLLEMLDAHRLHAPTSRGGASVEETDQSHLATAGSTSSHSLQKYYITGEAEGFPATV
In short: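 Compound effects are measured against 17beta-estradiol stimulation in HEK293 cells with a UAS-controlled beta-lactamase reporter for ER-alpha. Exposure lasts 18 hr at 37C; LiveBLAzer B/G FRET substrate follows for 2 hr at room temperature.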

[5] = qHTS assay to identify small molecule antagonists of the estrogen receptor alpha (ER-alpha) signaling pathway - cell viability counter screen (AID 743074; calls by dose curve;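 note: HEK293 cells carrying ER-alpha-UAS-bla reporter stimulated with 17beta-estradiol; nearly all actives have a fitted effect of over 45% in size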)
[6] = molecular target: Estrogen receptor (Homo sapiens) (UniProt P03372); test: qHTS assay to identify small molecule agonists of the estrogen receptor alpha (ER-alpha) signaling pathway (AID 743075; calls by dose curve)
[7] = molecular target: Estrogen receptor (Homo sapiens) (UniProt P03372); test: qHTS assay to identify small molecule agonists of the estrogen receptor alpha (ER-alpha) signaling pathway using the BG1 cell line (AID 743079); note: nearly all actives have a fitted effect of over 20% in size; note: potency is the fitted concentration of half-maximal effect
[8] = qHTS assay to identify small molecule antagonists of the estrogen receptor alpha (ER-alpha) signaling pathway using the BG1 cell line (AID 743080; calls by dose curve;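 note: BG1 cells stimulated with 17beta-estradiol alongside compound; series mostly up to about 70 µM; nearly all actives have a fitted effect of over 25% in size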)
In short: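 BG1-Luc-4E2 cells (endogenous full-length ER-alpha, 4xERE luciferase) hormone-starved 5 days in charcoal-stripped FBS, plated 4,000/well for 24 h, then compound plus 17beta-estradiol for 21.5 h at 37 C; ONE-Glo luminescence read.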

[9] = qHTS assay to identify small molecule antagonists of the estrogen receptor alpha (ER-alpha) signaling pathway using the BG1 cell line - cell viability counter screen (AID 743081);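 note: compound given together with 17beta-estradiol as the ER stimulus; series mostly up to about 70 µM; nearly all actives have a fitted effect of over 45% in size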
Aromatase (Homo sapiens) = Aromatase (Homo sapiens) (UniProt P11511); test: qHTS assay to identify aromatase inhibitors (AID 743083); note: series mostly up to about 70 µM; nearly all actives have a fitted effect of over 55% in size
Aromatase (Homo sapiens), sequence (P11511 whole entry, looked up): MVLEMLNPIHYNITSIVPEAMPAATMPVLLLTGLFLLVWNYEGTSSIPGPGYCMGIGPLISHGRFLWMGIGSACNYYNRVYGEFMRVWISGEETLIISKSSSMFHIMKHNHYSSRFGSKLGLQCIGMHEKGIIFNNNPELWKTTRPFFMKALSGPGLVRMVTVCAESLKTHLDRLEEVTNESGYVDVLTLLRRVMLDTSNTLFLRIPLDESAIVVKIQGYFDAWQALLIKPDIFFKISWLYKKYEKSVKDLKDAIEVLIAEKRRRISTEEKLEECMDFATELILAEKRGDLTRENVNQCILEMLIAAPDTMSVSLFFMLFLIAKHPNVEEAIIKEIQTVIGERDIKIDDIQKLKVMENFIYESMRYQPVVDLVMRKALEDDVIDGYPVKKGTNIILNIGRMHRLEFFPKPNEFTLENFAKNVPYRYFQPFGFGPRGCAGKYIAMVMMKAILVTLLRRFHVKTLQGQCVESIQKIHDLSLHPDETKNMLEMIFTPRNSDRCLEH

[10] = qHTS assay to identify aromatase inhibitors - cell viability counter screen (AID 743084);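 note: cells stimulated with testosterone during compound exposure; nearly all actives have a fitted effect of over 55% in size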
[11] = qHTS assay to identify small molecule that activate the aryl hydrocarbon receptor (AhR) signaling pathway - cell viability counter screen (AID 743086);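 note: HepG2 liver cells carrying the AhR DRE luciferase reporter; series mostly up to about 70 µM; nearly all actives have a fitted effect of over 45% in size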
In short: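 Cytotoxicity counter screen: CellTiter-Fluor signal (30 min, 37 C) in 4000 HepG2 cells/well carrying the DRE-luciferase reporter, following 24 h compound exposure at 37 C.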

[12] = molecular target: Peroxisome proliferator-activated receptor gamma (Homo sapiens) (UniProt P37231); test: qHTS assay to identify small molecule agonists of the peroxisome proliferator-activated receptor gamma (PPARg) signaling pathway (AID 743094; active = well fitted activation curve with a large enough effect in the signal ratio in the repeat runs, not every such curve was filed as active; the % refers to the signal ratio)
Peroxisome proliferator-activated receptor gamma (Homo sapiens), sequence (P37231 whole entry, looked up): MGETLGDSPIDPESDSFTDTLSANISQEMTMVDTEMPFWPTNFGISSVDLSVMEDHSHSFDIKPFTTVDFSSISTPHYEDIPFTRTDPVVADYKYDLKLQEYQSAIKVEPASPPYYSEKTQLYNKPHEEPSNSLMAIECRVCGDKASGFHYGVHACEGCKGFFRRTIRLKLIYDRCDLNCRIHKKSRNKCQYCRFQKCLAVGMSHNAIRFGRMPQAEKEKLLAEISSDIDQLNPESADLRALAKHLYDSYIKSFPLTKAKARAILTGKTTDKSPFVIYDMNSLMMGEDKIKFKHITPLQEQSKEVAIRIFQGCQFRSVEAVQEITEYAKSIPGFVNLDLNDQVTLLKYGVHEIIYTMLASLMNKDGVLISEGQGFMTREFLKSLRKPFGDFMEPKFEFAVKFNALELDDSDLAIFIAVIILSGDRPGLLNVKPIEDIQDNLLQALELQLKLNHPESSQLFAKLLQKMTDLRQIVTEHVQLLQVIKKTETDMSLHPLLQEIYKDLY
In short: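 Stably transfected HEK293H cells (GeneBLAzer PPARg UAS-bla) were incubated with test substances for 17 h at 37C after a 5 h pre-incubation; beta-lactamase activity was then detected by FRET substrate fluorescence.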

[13] = molecular target: Peroxisome proliferator-activated receptor gamma (Homo sapiens) (UniProt P37231); test: qHTS assay to identify small molecule antagonists of the peroxisome proliferator-activated receptor gamma (PPARg) signaling pathway (AID 743191; calls by dose curve; note: series mostly up to about 63 µM; nearly all actives have a fitted effect of over 30% in size)
In short: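 Beta-lactamase reporter under UAS control in HEK293H PPARg-bla cells; compound treatment 17 h at 37C. Read-out: fluorescence intensity after 1 h room-temperature incubation with LiveBLAzer B/G FRET substrate.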

[14] = qHTS assay to identify small molecule antagonists of the peroxisome proliferator-activated receptor gamma (PPARg) signaling pathway - cell viability counter screen (AID 743194); note: nearly all actives have a fitted effect of over 55% in size
In short: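 Viability was measured as CellTiter-Glo luminescence in GeneBLAzer PPARg UAS-bla HEK293H cells. These cells had been exposed 17 h at 37 C to compounds together with rosiglitazone at 50 nM final, with the beta-lactamase readout taken in the same wells.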

[15] = qHTS assay for small molecule agonists of the antioxidant response element (ARE) signaling pathway (AID 743202; active = well fitted activation curve with a large enough effect in the signal ratio in the repeat runs, not every such curve was filed as active; the % refers to the signal ratio; note: potency is the fitted concentration of half-maximal effect)
In short: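 An ARE-responsive beta-lactamase gene stably integrated in HepG2 cells serves as reporter. After 5 h plating and 16 h compound incubation at 37 C, fluorescence of the B/G FRET substrate was measured.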

[16] = qHTS assay for small molecule agonists of the antioxidant response element (ARE) signaling pathway - cell viability counter screen (AID 743203; calls by dose curve; note: nearly all actives have a fitted effect of over 55% in size)
In short: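 Cells (ARE-bla HepG2, 2,000/well) receive DMSO-dissolved compounds after a 5 hrs rest. Plates incubate 16 hrs at 37C/5% CO2. CellTiter-Glo luminescence is then recorded after 30 min at room temperature.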

[17] = qHTS assay for small molecule activators of the heat shock response signaling pathway - cell viability counter screen (AID 743209); note: nearly all actives have a fitted effect of over 50% in size
In short: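 Quantitative HTS format, Tox21 10K library. HeLa cells carrying an HSE-driven beta-lactamase reporter were treated 5 h at 37 C, then assessed for viability by CellTiter-Glo luminescence.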

[18] = qHTS assay for small molecule activators of the heat shock response signaling pathway (AID 743210; active = well fitted activation curve with a large enough effect in the signal ratio in the repeat runs, with a control signal flat, not every such curve was filed as active; the % refers to the signal ratio;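 note: HeLa cells with beta-lactamase reporter driven by heat shock elements; series mostly up to about 63 µM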)
In short: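 In HSE-bla HeLa cells, 5 h compound incubation (37 C) precedes addition of LiveBLAzer B/G substrate; after 2.5 h at room temperature, fluorescence intensity indicates reporter induction.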

[19] = molecular target: Aryl hydrocarbon receptor (Homo sapiens) (UniProt P35869); test: qHTS assay to identify small molecule that activate the aryl hydrocarbon receptor (AhR) signaling pathway (AID 743085);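 note: HG2L7.5c1 human HepG2 liver cells with stably integrated DRE-driven firefly reporter; series mostly up to about 70 µM; nearly all actives have a fitted effect of over 15% in size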
Aryl hydrocarbon receptor (Homo sapiens), sequence (P35869 whole entry, looked up): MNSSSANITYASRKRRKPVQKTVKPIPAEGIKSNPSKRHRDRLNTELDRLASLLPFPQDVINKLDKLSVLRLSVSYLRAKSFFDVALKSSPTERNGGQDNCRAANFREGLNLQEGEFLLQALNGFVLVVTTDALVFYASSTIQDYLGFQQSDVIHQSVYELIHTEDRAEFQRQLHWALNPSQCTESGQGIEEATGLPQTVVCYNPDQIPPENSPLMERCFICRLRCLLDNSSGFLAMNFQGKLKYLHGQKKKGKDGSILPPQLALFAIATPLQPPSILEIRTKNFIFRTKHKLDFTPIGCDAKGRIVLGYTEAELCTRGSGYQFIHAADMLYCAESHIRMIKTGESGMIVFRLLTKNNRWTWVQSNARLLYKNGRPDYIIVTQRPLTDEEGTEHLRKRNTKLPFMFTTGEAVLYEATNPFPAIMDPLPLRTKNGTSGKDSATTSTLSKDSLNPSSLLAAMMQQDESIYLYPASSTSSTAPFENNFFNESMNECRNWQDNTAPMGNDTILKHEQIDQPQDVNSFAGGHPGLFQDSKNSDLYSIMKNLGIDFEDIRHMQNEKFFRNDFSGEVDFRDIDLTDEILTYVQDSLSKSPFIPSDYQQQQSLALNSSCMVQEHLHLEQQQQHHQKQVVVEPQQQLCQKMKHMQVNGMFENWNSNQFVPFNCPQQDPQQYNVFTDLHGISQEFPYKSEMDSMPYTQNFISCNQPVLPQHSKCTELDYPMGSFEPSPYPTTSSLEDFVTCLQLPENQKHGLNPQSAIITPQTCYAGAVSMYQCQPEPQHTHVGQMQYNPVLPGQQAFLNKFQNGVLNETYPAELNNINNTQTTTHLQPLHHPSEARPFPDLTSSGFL
In short: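 AhR agonist activity is inferred from enhanced light output of a DRE-controlled firefly luciferase reporter in HepG2 cells, measured with ONE-Glo following 24 h treatment at 37C.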

Nc1nc(N)nc(-c2ccccc2)n1
Potency [1]: inactive
Potency [2]: inactive
outcome [3]: inactive
Potency [4]: inactive
outcome [5]: inactive
Potency [6]: inactive
Potency [7]: inactive and 34.4 µM (active)
outcome [8]: inactive
Potency [9]: inactive
Potency (Aromatase (Homo sapiens)): inactive
Potency [10]: inactive
Potency [11]: inactive
outcome [12]: inactive
outcome [13]: inactive
outcome [14]: inactive
Potency [15]: inactive
Potency [16]: inactive
outcome [17]: inactive
outcome [18]: inactive

OCc1ccccc1
Potency [1]: inactive
Potency [2]: inactive
outcome [3]: inactive
Potency [4]: inactive
outcome [5]: inactive
Potency [6]: inactive
Potency [7]: inactive
Potency [9]: inactive
Potency (Aromatase (Homo sapiens)): inactive
Potency [10]: inactive
Potency [19]: inactive
Potency [11]: inactive
outcome [12]: inactive
outcome [13]: inactive
outcome [14]: inactive
Potency [15]: inactive
outcome [17]: inactive

O=C(O)c1ccc(S(=O)(=O)N(Cl)Cl)cc1
Potency [1]: inactive
Potency [2]: inactive
outcome [3]: inactive
Potency [4]: inactive
outcome [5]: inactive
Potency [6]: inactive
Potency [7]: inactive
Potency [9]: inactive
Potency (Aromatase (Homo sapiens)): inactive
Potency [10]: inactive
Potency [19]: inactive
Potency [11]: inactive
outcome [12]: inactive
outcome [13]: inactive
outcome [14]: inactive
Potency [15]: 27.5 µM (active) and inactive
Potency [16]: inactive
outcome [17]: inactive
outcome [18]: inactive

CC(=O)Oc1ccc(C)cc1
Potency [1]: inactive
Potency [2]: inactive
outcome [3]: inactive
Potency [4]: inactive
outcome [5]: inactive
Potency [6]: inactive
Potency [7]: inactive
outcome [8]: inactive
Potency [9]: inactive
Potency (Aromatase (Homo sapiens)): inactive
Potency [10]: inactive
Potency [19]: inactive
Potency [11]: inactive
outcome [12]: inactive
outcome [13]: inactive
outcome [14]: inactive
Potency [16]: inactive
outcome [17]: inactive
outcome [18]: inactive

CNC(=S)N(C)C
Potency [1]: inactive
Potency [2]: inactive
outcome [3]: inactive
Potency [4]: inactive
outcome [5]: inactive
Potency [6]: inactive
Potency [7]: inactive
Potency [9]: inactive
Potency (Aromatase (Homo sapiens)): inactive
Potency [10]: inactive
Potency [19]: inactive
Potency [11]: inactive
outcome [12]: inactive
outcome [13]: inactive
outcome [14]: inactive
Potency [15]: inactive
outcome [17]: inactive
outcome [18]: inactive

CCCCCCCC=O
Potency [1]: inactive
Potency [2]: inactive
outcome [3]: inactive
Potency [4]: inactive
outcome [5]: inactive
Potency [6]: inactive
Potency [7]: inactive
outcome [8]: inactive
Potency [9]: inactive
Potency (Aromatase (Homo sapiens)): inactive
Potency [10]: inactive
Potency [19]: inactive
Potency [11]: inactive
outcome [12]: inactive
Potency [15]: inactive
Potency [16]: inactive
outcome [17]: inactive

C=CCCCCCCCCC(=O)O
Potency [1]: inactive
Potency [2]: inactive
outcome [3]: inactive
Potency [4]: inactive
outcome [5]: inactive
Potency [6]: inactive
Potency [7]: inactive
outcome [8]: inactive
Potency [9]: inactive
Potency (Aromatase (Homo sapiens)): inactive
Potency [10]: inactive
Potency [19]: inactive
Potency [11]: inactive
outcome [12]: inactive
outcome [14]: inactive
Potency [16]: inactive
outcome [17]: inactive
outcome [18]: inactive

CCCCCCC=O
Potency [1]: inactive
Potency [2]: inactive
outcome [3]: inactive
Potency [4]: inactive
outcome [5]: inactive
Potency [6]: inactive
Potency [7]: inactive
Potency [9]: inactive
Potency (Aromatase (Homo sapiens)): inactive
Potency [10]: inactive
Potency [19]: inactive
Potency [11]: inactive
outcome [12]: inactive
outcome [13]: inactive
outcome [14]: inactive
Potency [15]: inactive
Potency [16]: inactive
outcome [17]: inactive

CC(C)OC(=O)COc1ccc(Cl)cc1Cl
Potency [1]: inactive
Potency [2]: inactive
outcome [3]: inactive
Potency [4]: inactive
outcome [5]: inactive
Potency [6]: inactive
Potency [7]: inactive
Potency [9]: inactive
Potency (Aromatase (Homo sapiens)): inactive
Potency [10]: inactive
Potency [19]: inactive
Potency [11]: inactive
outcome [12]: inactive
outcome [13]: inactive
outcome [14]: inactive
Potency [15]: inactive
Potency [16]: inactive
outcome [17]: inactive
outcome [18]: inactive

CCCCCCCO
Potency [1]: inactive
Potency [2]: inactive
outcome [3]: inactive
Potency [4]: inactive
outcome [5]: inactive
Potency [6]: inactive
Potency [7]: inactive
outcome [8]: inactive
Potency [9]: inactive
Potency (Aromatase (Homo sapiens)): inactive
Potency [10]: inactive
Potency [19]: inactive
Potency [11]: inactive
outcome [12]: inactive
outcome [13]: inactive
Potency [16]: inactive
outcome [17]: inactive
outcome [18]: inactive

CC1(C)NC(=O)NC1=O
Potency [1]: inactive
Potency [2]: inactive
outcome [3]: inactive
Potency [4]: inactive
outcome [5]: inactive
Potency [6]: inactive
Potency [7]: inactive
outcome [8]: inactive
Potency [9]: inactive
Potency (Aromatase (Homo sapiens)): inactive
Potency [10]: inactive
Potency [19]: inactive
Potency [11]: inactive
outcome [12]: inactive
outcome [13]: inactive
outcome [14]: inactive
Potency [15]: inactive
outcome [17]: inactive

C=CC(C)CCCC(C)(C)O (configuration not stated)
Potency [1]: inactive
Potency [2]: inactive
outcome [3]: inactive
Potency [4]: inactive
outcome [5]: inactive
Potency [6]: inactive
Potency [7]: inactive
outcome [8]: inactive
Potency [9]: inactive
Potency (Aromatase (Homo sapiens)): inactive
Potency [10]: inactive
Potency [19]: inactive
Potency [11]: inactive
outcome [12]: inactive
outcome [13]: inactive
outcome [14]: inactive
Potency [15]: inactive
Potency [16]: inactive
outcome [17]: inactive

CC(=O)OCCOC(C)=O
Potency [1]: inactive
Potency [2]: inactive
outcome [3]: inactive
Potency [4]: inactive
outcome [5]: inactive
Potency [6]: inactive
Potency [7]: inactive
Potency [9]: inactive
Potency (Aromatase (Homo sapiens)): inactive
Potency [10]: inactive
Potency [19]: inactive
Potency [11]: inactive
outcome [12]: inactive
outcome [13]: inactive
outcome [14]: inactive
Potency [15]: inactive
outcome [17]: inactive
outcome [18]: inactive

c1ccc2c(c1)Cc1ccccc1-2
Potency [1]: inactive
Potency [2]: inactive
outcome [3]: inactive
Potency [4]: inactive
outcome [5]: inactive
Potency [6]: inactive
Potency [7]: inactive
outcome [8]: inactive
Potency [9]: inactive
Potency (Aromatase (Homo sapiens)): inactive
Potency [10]: inactive
Potency [19]: inactive
Potency [11]: inactive
outcome [12]: inactive
outcome [13]: inactive
Potency [15]: inactive
Potency [16]: inactive
outcome [17]: inactive

CCCCCC(=O)O
Potency [1]: inactive
Potency [2]: inactive
outcome [3]: inactive
Potency [4]: inactive
outcome [5]: inactive
Potency [6]: inactive
Potency [7]: inactive
outcome [8]: inactive
Potency [9]: inactive
Potency (Aromatase (Homo sapiens)): inactive
Potency [10]: inactive
Potency [19]: inactive
Potency [11]: inactive
outcome [12]: inactive
Potency [15]: inactive
outcome [17]: inactive
outcome [18]: inactive
